# Screening data as filed in PubChem BioAssay.
# Dicer processing = inhibitors of human Dicer processing of pre-microRNA. Q9UPY3. cat-ELCCA pre-miR-21 Dicer processing, chemiluminescence; hits give high values. z-score at 25 µM. 47,000 tested, 6% active. AID 1347074; in the data active = z-score above about 3, passing the limit was not always enough;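 also: higher signal means more uncleaved substrate so more Dicer inhibition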
# A number is an active result; i = inactive. Only a selection was taken, and hits are over-represented in it overall.
SMILES,Dicer processing
CO/N=C(\C(=O)N[C@@H]1C(=O)N2C(C(=O)OC(C)OC(C)=O)=C(COC(N)=O)CS[C@H]12)c1ccco1 (stereo partly specified),i
CS(=O)(=O)/C(C#N)=C/Nc1ccc(OC(F)(F)F)cc1,i
OCCNC(=S)NC1CC2C=CC1C2 (stereo unspecified),i
C=CCN1C(=O)C2(/C(=C(/O)c3ccc(OCC)cc3)C(=O)C(=O)N2CCOC)c2ccccc21 (stereo unspecified),i
O=c1[nH]c2ccsc2c(=O)n1CCO,3.2
c1cnc2nc(-c3ccc4c(c3)OCCO4)cn2c1,i
CCSC1=N/C(=C\c2ccc(OC(C)=O)c(OC(C)=O)c2)C(=O)S1,i
CN(C)c1nc(N2CCOCC2)nc(N(c2ccccc2)c2ccccc2)n1,i
CCCN1C(=O)C2(/C(=C(/O)c3ccccc3)C(=O)C(=O)N2CCCN(C)C)c2ccccc21 (stereo unspecified),4.43
CCn1c2ccccc2c2cc(C3C(C(=O)OCCOC)=C(C)NC4=C3C(=O)CCC4)ccc21 (stereo unspecified),3.6
O=C1CC(Nc2ccc(N3CCCCC3)cc2)C(=O)N1c1ccccc1F (stereo unspecified),3.3
Cc1nn2c(=O)c(NC(=O)c3ccc(C(C)(C)C)cc3)cnc2s1,i
Cc1ccc(-c2nnc(NCc3ccccc3)c3ccccc23)cc1S(=O)(=O)NCCO,i
Cc1ccc(S(=O)(=O)NNC(=O)CSc2ncnc3scc(C)c23)cc1,i
CCOC(=O)c1c(NC(=O)CCC(=O)O)sc(C)c1C,i
COC(=O)CSC1=C(C#N)C(c2ccc(O)c(OC)c2)CC(=O)N1 (stereo unspecified),i
COC(=O)c1sc(-c2ccc(Cl)cc2)cc1NC(=O)C(F)(F)F,i
CC(C)c1ccc(OCC(O)Cn2c[n+](C)c3ccccc32)cc1 (stereo unspecified),i
O=C(Oc1ccc(OC(=O)c2ccncc2)cc1)c1ccncc1,i
CCOc1ccc(S(=O)(=O)n2cnc3ccccc32)cc1,4.69
CC1=C(C(=O)OCC(C)C)C(c2cccc(F)c2)C2=C(CC(c3ccccc3)CC2=O)N1 (stereo unspecified),i
Cc1ccc(C(=O)C2CCN(C(=S)Nc3ccc(Cl)cc3Cl)CC2)cc1,i
S=C(NC1CC2CCC1C2)NN1C2CSC1CS2 (stereo unspecified),i
Cc1ccc(-c2cc3nc(-c4ccco4)cc(C(F)(F)F)n3n2)cc1,i
NC(=O)c1sc(-c2ccc(Cl)cc2)cc1NS(=O)(=O)c1cc(C(F)(F)F)cc(C(F)(F)F)c1,3.7
SMILES,Dicer processing
CNC(=S)N/N=C/c1c(O)ccc2ccccc12,i
Cc1ccc(C(=O)CC2(O)C(=O)Nc3c(C)cccc32)cc1 (stereo unspecified),i
CCCN1C(=O)C2(/C(=C(/O)c3ccc(C)cc3)C(=O)C(=O)N2CCCN(C)C)c2ccccc21 (stereo unspecified),i
O=C(c1cccnc1)N1CCN(c2ccc3ccccc3n2)CC1,4.2
CCS(=O)(=O)c1c(S(=O)(=O)CC)c2cc(C(C)(C)C)ccn2c1C(=O)c1ccc(OC)cc1,5
Cc1ccc2oc(=O)n(Cc3ccc(F)cc3)c2c1,i
CCOC(=O)c1c(C)oc2ccc(OC(=O)c3cc4ccccc4o3)cc12,i
CCOC(=O)c1ccc(N2C(=O)C3Sc4[nH]c(=O)sc4C(c4ccc(OC)cc4)C3C2=O)cc1 (stereo unspecified),i
CCOc1ccc(N2CC(c3nc4ccccc4n3CC)CC2=O)cc1 (stereo unspecified),i
CSc1nnc(SC)n1CCNC(=O)c1cccc(Cl)c1,i
CCN(CC)CCOc1c(Br)ccc2c1sc1nc3n(c(=O)c12)CCC3,4.1
O=C(CC1(O)C(=O)N(CCc2ccccc2)c2ccc(Cl)cc21)c1ccc(F)cc1 (stereo unspecified),i
FC(F)(F)c1nc2ccccc2n1CCOc1ccccc1,i
CCOC(=O)C12CCCC(C(=O)OCC)(CC1=O)C(=O)C2,i
COCCNc1cc(C)nc2ccccc12,i
C=CCc1c(C)nc(SC)nc1Nc1ccc(C)cc1,5.7
O=S(=O)(Nc1cccc2cccnc12)c1ccccc1,7.7
Cc1cccc(C)c1-n1nnnc1SCc1ccc(Br)cc1,i
C=CCSc1nnnn1-c1c(C)cc(C)cc1C,i
CCn1c(C)[n+](CC(O)COc2cccc(OC)c2)c2ccccc21 (stereo unspecified),i
Cc1ccc(C(=O)CC(Sc2ccc3ccccc3c2)c2ccsc2)cc1 (stereo unspecified),i
CC(=O)O/N=C(\C)c1sc2ccc(Cl)cc2c1C,i
O=[N+]([O-])c1cccnc1Sc1cc(Cl)ccc1Cl,i
C=CCOC(=O)c1sc(NC(=O)c2sc3ccccc3c2Cl)nc1C,i
O=C(Cn1cnc2sc(-c3ccccc3)cc2c1=O)c1ccccc1,i
COc1ccc(Oc2coc3cc(OC(=O)c4ccco4)ccc3c2=O)cc1,i
CC(C)c1nnc(N2C(=O)c3oc4ccccc4c(=O)c3C2c2ccc(Cl)cc2)s1 (stereo unspecified),i
COc1ccc(OCc2nnc3n2N=C(c2ccc(OC)cc2)CS3)cc1,5.2
